About 79,000 compounds went through this panel and 15% of them were active in at least one assay; those are over-represented in the sample as a whole. Values without a mark were called inactive. Activity calls are given as the source filed them. No stated cut-off is given here; in the data, active means growth inhibition above about 70%; inactive means the rest.

This assay is described as follows: NCI Yeast Anticancer Drug Screen. Data for the cln2 rad14 strain (AID 165).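 Further: 0% = growth equal to vehicle treated cultures.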 Particulars: S. cerevisiae cln2 rad14 strain, at 50.0 µM, stronger effect = higher value. In short, it runs like this: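 cln2 rad14 yeast strain; compound exposure; growth inhibition read vs vehicle controls.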
With `O=c1c2c(nc3n1CCC3)OC(c1ccccc1)C2` (stereo not given), the growth inhibition was -44.8%.

Turning to `C1CCC2C(C1)CCCC2NC1=NCCO1` (stereo not given), the growth inhibition is 12.8%.

On to `O=C1/C(=C/C=C/c2ccccc2)CCC1CNc1ccc(Br)cc1` (stereo not given), for which the growth inhibition was 16.9%.

With `COC1OC(CS(=O)(=O)O)C(O)C(O)C1O` (stereo not given), the growth inhibition is -13.6%.

For the molecule `Cc1ccc(S(=O)(=O)[N-]C2C(=O)c3ccccc3C(=O)C2[n+]2cccc(C(N)=O)c2)cc1` (stereo not given), the growth inhibition was 4.55%.

With `O=C(Nc1ccc(Cl)c(Cl)c1)c1ccc(C(=O)Nc2ccc(Cl)c(Cl)c2)cc1`, the growth inhibition is -18.9%.

In the case of `NC(=S)NCc1ccccc1C(O)c1ccccc1` (stereo not given), the growth inhibition was 18.3%.

Regarding `FC(F)(c1nn[nH]n1)C(F)(F)C(F)(F)c1nn[nH]n1`, the growth inhibition was -36.2%.

For the molecule `Clc1cccc(N2CCN(CCN3CCc4c([nH]c5ccccc45)C3c3cccnc3)CC2)c1` (stereo not given), the growth inhibition was 9.45%.

As for `C(#Cc1ccccc1)SC1=C(c2ccccc2)S/C(=C(\SC#Cc2ccccc2)c2ccccc2)S1`, the growth inhibition was 10.9%.

On to `CCOC(=O)/C(C)=C/CC1=C(O)c2ccccc2C(=O)C1=O`, for which the growth inhibition was 16.2%.

With `CCN(CC)c1ncnc2c1nc(C)n2Nc1ccccc1`, the growth inhibition was 7.4%.

For `CC(=O)c1ccc(NC(=O)/C(=N\NC(N)=O)C(C#N)CC(C)(C)C=O)cc1` (stereo not given), the growth inhibition is 21.1%.

Take `O=C(COc1cccc(Cl)c1)Nc1ccc(C(=O)CCl)cc1`: the growth inhibition was 11.8%.

For the molecule `O=c1c[n+](-c2ccccc2)[nH]o1`, the growth inhibition was 5.5%.

Turning to `CC1(C)CC(=O)C(/C(=N/NC(=S)NN)C(=O)Nc2nc3ccc([N+](=O)[O-])cc3s2)C(=O)C1`, the growth inhibition is -26.9%.

With `CCC(C#N)(c1ccccc1)N(CCc1ccccc1)C(=O)c1ccccc1` (stereo not given), the growth inhibition was -20.9%.

As for `Cc1cccc(C(=O)C(O)c2cccc(C)n2)n1` (stereo not given), the growth inhibition was 8.2%.

For the molecule `CC[N+](CC)(CC)C[Si](C)(C)C`, the growth inhibition is 2.4%.

Take `Cc1ccc(NC(=O)NCCCN2CCOCC2)cc1NC(=O)NCCCN1CCOCC1`: the growth inhibition is 17.2%.

On to `C/C(=N/N(C)C)c1ccc(C)cc1`, for which the growth inhibition was -26.9%.

As for `CC(=O)Nc1ccc2cc(-c3ccc(Cl)cc3)c3nnnn3c2n1`, the growth inhibition was -53.1%.

For `Cc1cnoc1/N=C1\C=C(Nc2oncc2C)C(=O)c2ccccc21`, the growth inhibition is 2.9%.

On to `O=C1/C(=C\c2ccc(O)cc2)CCC/C1=C/c1ccc(Cl)c(Cl)c1`, for which the growth inhibition is 35.5%.

With `COC(=O)[C@H](Cc1c[nH]c2ccccc12)NP(=O)(OCCC#N)OCC1OC(n2cc(C)c(=O)[nH]c2=O)CC1N=[N+]=[N-]` (stereo not given in full), the growth inhibition is -13.3%.

With `CC(=O)Nc1ccc(/C=N/NC(=O)/C=C/c2ccccc2)cc1`, the growth inhibition is -5%.

In the case of `CSc1nc(=O)cc(N)n1C`, the growth inhibition is -23.7%.

For `O=C(O)c1cc(Cl)ccc1-c1ccc(Cl)cc1C(=O)Nc1ccc2c(c1)Cc1ccccc1-2`, the growth inhibition is 87.8% (active).

For `CC(=O)O[C@H]1CC[C@@]2(C)[C@@H](CC[C@@H]3[C@@H]2CC[C@]2(C)[C@@H](C(=O)CCC(F)(F)F)CC[C@@H]32)C1`, the growth inhibition was 23.3%.

For `OCc1c(-c2ccc(Cl)cc2)c(-c2ccc(Cl)cc2)c2n1CCC2`, the growth inhibition was 90.4% (active).

Consider `C/C(CC(C)C)=N\NC(=O)Nc1ccccc1Cl`, for which the growth inhibition is -3.85%.

For the molecule `O=C(NCCNCCNC(=O)C(F)(F)F)C(F)(F)F`, the growth inhibition was 12.8%.

With `CC1(Br)CP(=O)(c2ccccc2)CC1Br` (stereo not given), the growth inhibition was -24.4%.

Take `COc1ccc2cc(C(=O)c3ccccc3)c(=O)oc2c1`: the growth inhibition was 11.1%.

As for `CCOC(CCCl)c1ccc(C)cc1` (stereo not given), the growth inhibition was 20.1%.

With `Cc1csc2nc3[nH]ncc3c(=O)n12`, the growth inhibition was -9.85%.

For `CCCCCCCCCCCC(=O)c1c(O)cccc1O`, the growth inhibition is 16.9%.

For the molecule `CC(=O)N1c2ccccc2S(=O)(=O)c2ccccc21`, the growth inhibition is -15.9%.

Take `CC(=O)OC1CCCCCCC1`: the growth inhibition is -3.2%.

For the molecule `COc1ccc2c(NCCCCCCNc3c4ccccc4nc4cc(OC)ccc34)c3ccccc3nc2c1`, the growth inhibition is 87.5% (active).

These data come from PubChem BioAssay (NCI).
